Shown are actives, neighbours in structure and some others; about 27% of the full set was active somewhere.
CYP2C19 inh – blockers of cytochrome P450 2C19 activity – biochemical, luminescence, ADME assay, primary screen; P33261; CYP2C19 Supersomes, luciferin-H EGE luminescence, 30 min; inhibition, % at 5 µM; 96,000 tested, 21% active;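 active = CYP2C19 inhibition above a set limit at 5 µM in the primary screen, cut at about 50% in these data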;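 note: plate controls were negative control wells for no effect and 2.5 mM tranylcypromine positive control for full effect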
CYP2C9 activ – human CYP2C9 activators, primary screen, biochemical, luminescence | Cytochrome P450 2C9 (Homo sapiens), P11712 | recombinant CYP2C9, luciferin-H conversion; stronger effect = higher value; factor 1 = untreated enzyme, 0 = blocked | activation factor at 5 µM | 96,000 tested, 1.4% active | AID 1024, 2008;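 active = activation factor of 2 or more for CYP2C9 at a 5 µM dose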;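 note: 0 = sulfaphenazole-blocked wells and 1 = vehicle-only wells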
Target sequence (P11712 whole entry, looked up): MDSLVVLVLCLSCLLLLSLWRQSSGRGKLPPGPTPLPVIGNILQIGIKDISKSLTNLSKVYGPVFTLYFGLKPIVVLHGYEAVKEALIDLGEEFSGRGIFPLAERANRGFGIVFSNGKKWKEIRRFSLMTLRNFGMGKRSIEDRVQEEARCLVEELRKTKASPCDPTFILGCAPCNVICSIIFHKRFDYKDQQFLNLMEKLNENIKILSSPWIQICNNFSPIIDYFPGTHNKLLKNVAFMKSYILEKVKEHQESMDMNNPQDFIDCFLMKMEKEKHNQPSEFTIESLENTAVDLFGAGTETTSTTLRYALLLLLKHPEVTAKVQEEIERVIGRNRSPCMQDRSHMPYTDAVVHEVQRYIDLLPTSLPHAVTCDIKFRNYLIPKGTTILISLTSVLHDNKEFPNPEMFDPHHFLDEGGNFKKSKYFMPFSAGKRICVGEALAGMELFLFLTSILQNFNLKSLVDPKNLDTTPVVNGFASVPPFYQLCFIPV
CYP2C9 inh – blockers of cytochrome P450 2C9 activity – biochemical, luminescence, ADME assay, primary screen | CYP2C9 Supersomes, luciferin-H conversion | P11712 | inhibition, % at 5 µM | 96,000 tested, 20% active;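 active = blocking of liver enzyme CYP2C9 beyond about 50% at 5 µM, limit read from the data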
CYP2C19 act – human CYP2C19 activators, primary screen, biochemical, luminescence | Cytochrome P450 2C19 (Homo sapiens), P33261 | recombinant CYP2C19, luciferin-H EGE luminescence; stronger effect = higher value; 0 = fully inhibited enzyme, 1 = untreated enzyme | activation factor at 5 µM | 96,000 tested, under 10 active;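 active = activation factor of at least 2 at 5 µM in the primary screen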;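 note: 0 = wells with 2.5 mM tranylcypromine and 1 = vehicle-only wells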
Cav32 inh – Cav3.2 calcium influx blockers – cell-based, Fluo-4 calcium fluorescence, FDSS, MLSMR library, primary screen; 100,000 tested, 4% active; B-score at 10 µM; Voltage-dependent T-type calcium channel subunit alpha-1H (Homo sapiens), O95180; AID 449739, 2010; Cav3.2-expressing cells; stronger effect = lower value;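 active = single-dose well whose peak fluorescence ratio is a statistical outlier from its plate by either plate-standardised score or position-corrected B-score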
* hit, by the source's call; x = not tested or not shown.

SMILES	CYP2C19 inh	CYP2C9 activ	CYP2C9 inh	CYP2C19 act	Cav32 inh
CC(C)CNC(=O)CSc1nnc(-c2ccccn2)n1Cc1ccccc1	79.8*	0.3	72.1*	0.2	-0.122
COc1cccc(-c2nc(CS(=O)(=O)CC(=O)NC3CCCc4ccccc43)c(C)o2)c1 (stereo not drawn)	25.5	0.5	48.9	0.7	-6.8*
Cc1nc2ccc3nc(NC(=O)C4COc5ccccc5O4)sc3c2s1 (stereo not drawn)	-4.8	0.3	67.7*	1	x
Cc1cccc2cc(CN(CC3CCCO3)C(c3nnnn3Cc3ccco3)C(C)C)c(=O)[nH]c12 (stereo not drawn)	15.3	0.6	39.0	0.8	x
CCCOP(=O)(OCCC)C(Nc1ccc(C(C)C)cc1)c1ccc([N+](=O)[O-])cc1 (stereo not drawn)	1.9	0.9	10.2	1	x
COC(=O)C1Cc2c([nH]c3ccccc23)C(C)N1 (stereo not drawn)	50.5*	2.6*	-159.2	0.5	0.715
O=C(Nc1nccs1)c1cccc(NC(=O)C2CC2)c1	18.5	0.7	29.9	0.8	0.518
CC(=O)C1=C(C)N(Cc2ccccc2)C(=O)N[C@H]1c1ccco1	x	x	x	x	0.24
CCC(=O)c1ccccc1OCCCN1C(=O)NC(C)(C)C1=O	61.9*	0.5	47.9	0.4	-0.836
Cc1cc(Br)ccc1OCC(=O)N(Cc1nc(-c2ccccc2)no1)C(C)C	27.6	0.6	38.4	0.7	-4.78*
O=C(COc1ccc(Cl)cc1)N1CCN(c2ncccn2)CC1	66.6*	0.5	53.6*	0.3	0.453
O=C(COc1ccc(Cl)cc1Cl)Nc1ccc(Cl)cn1	57.8*	0.9	13.8	0.4	1.26
CC1CCc2cc(F)ccc2N1C(=O)CSc1nnc(-c2cccs2)n1C (stereo not drawn)	7.5	1.1	-5.4	0.9	1.14
Cc1ccc(S(=O)(=O)Cn2nnnc2C(C(C)C)N2CCSCC2)cc1 (stereo not drawn)	23.9	0.3	68.6*	0.8	-0.0392
CCOC(=O)c1ccc(NS(=O)(=O)c2cc(-c3nnnn3C(C)C)ccc2OC)cc1	90.5*	0.1	91.3*	0.1	1.39
O=C(O)c1sccc1SCc1ccc(Cl)cc1Cl	-3.7	0.5	53.5*	1	x
COCCCNc1nc(-c2ccncc2)nc2ccccc12	78.4*	0.3	70.6*	0.2	0.536
O=C(NCCCn1ccnc1)C1CC2CCC1C2 (stereo not drawn)	98.0*	0.3	74.2*	0	0.142
COC(=O)c1nnn(CC(=O)Nc2cccc(Cl)c2C)c1C(=O)OC	89.5*	0.6	44.8	0.1	0.0177
COCCn1c(SCC(N)=O)nnc1-c1c[nH]c2ccccc12	26.7	0.9	12.3	0.7	0.536
Cc1cccc(-c2noc(Cc3ccccc3)n2)c1	-0.8	1	0.6	1	-0.218
COCCN1C(=O)c2ccc(C(=O)O)cc2C1=O	14.7	0.5	54.7*	0.9	-0.123
Cn1c(=O)c2cc(S(=O)(=O)NCCC(=O)NCCc3ccc(Cl)cc3)ccc2n(C)c1=O	11.3	1.2	-23.1	0.9	-0.349
COc1cccc(NC(=O)c2nnn(Cc3ccc(Br)cc3F)c2N)c1	-21.6	0.9	10.9	1.2	-0.26
CC(C)C(=O)N1CCN(c2ccccc2N)CC1	30.8	0.8	16.3	0.7	0.0659
SMILES	CYP2C19 inh	CYP2C9 activ	CYP2C9 inh	CYP2C19 act	Cav32 inh
Cc1cc(C)c(-c2cc(C(F)(F)F)no2)c(=O)[nH]1	x	x	x	x	0.973
CCC1CN(C)C2Cc3c([nH]c4ccccc34)C(=O)CC1C2C(=O)OC (stereo not drawn)	x	x	x	x	-0.413
CC(=Nc1ccccc1C)C1=C(O)CSC1=O	75.3*	0.8	23.2	0.2	-0.923
O=C1C(O)CC2c3ccccc3CC3(CCCC3)N12 (stereo not drawn)	1.9	0.8	16.3	1	0.635
O=C(CSc1ccc2c(c1)OCCO2)Nc1ccc(Cl)cn1	71.0*	0.7	26.4	0.3	-0.00668
O=C(Nc1ccccc1)/C(=C/c1ccccc1)c1ccccc1	x	x	x	x	-2.37
COc1c(C)cccc1C(=O)Nc1ccc(CN2CCCCC2)cc1	21.0	0.9	7.6	0.8	0.902
CCCCCCNC(=O)c1cc(-c2ccco2)nc2ccccc12	x	x	x	x	-1.98
CN(C)C(=O)c1snnc1-c1ccccc1	20.4	0.8	21.4	0.8	0.44
CCOC(=O)C1=C(CSc2nc(-c3ccccc3)ccc2C#N)OC(N)=C(C#N)C1c1ccccc1 (stereo not drawn)	59.1*	0.1	92.3*	0.4	x
CCOC(=O)CSc1nnc(CNc2cccc(Cl)c2)n1-c1ccccc1	56.0*	0.7	27.2	0.4	-5.55*
COc1ccc(S(=O)(=O)Cc2ccc(C(=O)N3CCN(C4CCCCC4)CC3)o2)cc1	1.8	0.3	65.7*	1	-1.09
OCCOCCOCCn1c2ccccc2c2ccccc21	81.7*	0.7	28.6	0.2	0.954
O=C(CSCc1nc2ccccc2[nH]1)N1CCN(c2ccc(F)cc2)CC1	47.9	0.5	46.4	0.5	0.137
Cc1nnc(SCC(=O)Nc2ccc(S(=O)(=O)N3CCCCC3)cc2)s1	15.3	0.8	21.7	0.8	0.404
O=C(NCc1ccco1)C1CCCN(S(=O)(=O)c2ccc(Cl)cc2)C1 (stereo not drawn)	21.9	1.4	-38.1	0.8	0.475
Clc1ccc(OCCn2ccnc2)c2ccccc12	96.6*	0.1	90.8*	0	0.0454
COc1ccc(OC)c(S(=O)(=O)Nc2cccc(F)c2)c1	89.4*	0.3	68.4*	0.1	-0.424
O=C(O)c1cccc(COc2ccc(CO)cc2Cl)c1	99.0*	0.1	93.5*	0	0.0317
N#Cc1nc(COc2ccccc2Cl)oc1N1CCCCCC1	x	x	x	x	0.584
CC1=CC(C)(C)Nc2ccc(OC(=O)c3cccnc3)cc21	71.4*	0.6	41.1	0.3	0.248
COc1ccc(-c2noc(CN3CCC(Cc4ccccc4)CC3)n2)cc1	65.6*	0.3	70.7*	0.3	0.548
O=C(NC(NC1CCS(=O)(=O)C1)C(=O)c1ccccc1)c1ccc(Cl)cc1 (stereo not drawn)	13.4	1	3.9	0.9	0.675
CCCNC(=O)C1CC(=O)N(c2ccc(OCC(=O)Nc3cc(C)cc(C)c3)cc2)C1 (stereo not drawn)	-14.1	0.8	19.1	1.1	-0.505
CS(=O)(=O)Nc1ccc(Cc2ccc(NS(C)(=O)=O)cc2)cc1	26.2	0.5	51.8*	0.7	0.618

Screens deposited in PubChem BioAssay by several laboratories.
